Test results: PubChem BioAssay (Tox21)
Inconclusive results are not listed. Activity calls are given as the source filed them. Unless noted, calls follow the shape of the dose curve; as a rule, active = well fitted curve in the direction sought with a large enough effect in the repeat runs; inconclusive = weak or mixed curves; inactive = no such curve, though single readings can be large; an effect the other way counts as inactive or inconclusive.

Tests used:
[1] = qHTS assay to identify small molecule agonists of the estrogen receptor alpha (ER-alpha) signaling pathway in the presence of an antagonist - cell viability counter screen (AID 1259386);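 also: series mostly up to about 92 µM; cells exposed to compounds for 22 h at 37 °C before the viability read; nearly all actives have a fitted effect of over 30% in size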
In short: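 Using estrogen-depleted VM7Luc4E2 cells, the 15-concentration compound series was applied together with 10.0nM ICI-182,780 and incubated 22hr at 37C/5% CO2. Cell viability was then scored by CellTiter-Fluor.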

[2] = qHTS assay to identify small molecule antagonists of the TGF-beta/Smad signaling pathway - cell viability counter screen (AID 1346824); also: nearly all actives have a fitted effect of over 50% in size
In short: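 SBE-bla HEK 293T cells were plated overnight at 37 C, then given compounds in DMSO plus TGF-beta1 (added as 0.25 ng/mL solution) for 5 hr. After the bla read, CellTiter-Glo was added to the same wells and luminescence read after 30 min at room temperature.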

[3] = qHTS assay to identify small molecule agonists of the TGF-beta/Smad signaling pathway - cell viability counter screen (AID 1346829); also: top concentration of the series differs between compounds; nearly all actives have a fitted effect of over 45% in size
In short: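 Tox21 qHTS format: SBE-bla HEK 293T cells treated with DMSO-dissolved compounds for 5 hr; CellTiter-Glo luminescence after 30 min at room temperature.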

[4] = qHTS assay to identify small molecule agonists of the TGF-beta/Smad signaling pathway (AID 1346859; active = well fitted activation curve with a large enough effect in the signal ratio in the repeat runs, not every such curve was filed as active; the % refers to the signal ratio; also: series mostly up to about 77 µM)
In short: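 Reporter line: HEK 293T with stably integrated SBE-controlled beta-lactamase. Compound exposure lasts 5 hr at 37 C and 5% CO2; substrate loading follows for 2 hr at room temperature, with emission read at 460 and 530 nm.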

[5] = molecular target: Thyrotropin-releasing hormone receptor (Homo sapiens) (UniProt P34981); experiment: qHTS assay to identify small molecule antagonists of the thyrotropin-releasing hormone receptor (TRHR) signaling pathway (AID 1346877; active = well fitted inhibition curve with a large enough effect in the repeat runs, not every such curve was filed as active; also: series mostly up to about 51 µM)
Sequence of Thyrotropin-releasing hormone receptor (Homo sapiens) (P34981 whole entry, looked up): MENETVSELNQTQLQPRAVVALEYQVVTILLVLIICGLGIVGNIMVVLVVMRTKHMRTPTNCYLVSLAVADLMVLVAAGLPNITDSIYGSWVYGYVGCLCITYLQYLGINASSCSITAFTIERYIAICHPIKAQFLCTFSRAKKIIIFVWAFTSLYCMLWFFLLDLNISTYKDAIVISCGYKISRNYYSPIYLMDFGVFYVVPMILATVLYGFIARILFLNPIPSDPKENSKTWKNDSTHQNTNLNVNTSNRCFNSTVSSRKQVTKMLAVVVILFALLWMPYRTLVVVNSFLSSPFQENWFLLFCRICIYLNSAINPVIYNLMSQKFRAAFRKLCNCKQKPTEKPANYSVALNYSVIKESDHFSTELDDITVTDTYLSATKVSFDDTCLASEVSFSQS
In short: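 Calcium signal in dye-loaded TRHR/HEK293 cells; compounds added 5 min before TRH (1 nM final); fluorescence monitored 3 min at 1 s steps.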

[6] = molecular target: Thyrotropin-releasing hormone receptor (Homo sapiens) (UniProt P34981); experiment: qHTS assay to identify small molecule agonists of the thyrotropin-releasing hormone receptor (TRHR) signaling pathway (AID 1346891; calls by dose curve;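 also: HEK293 cells expressing TRHR with calcium dye readout; series mostly up to about 58 µM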)
In short: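 Cells: TRHR-Hek293, seeded and incubated 18 h. Dye loading: 2 h at 37 °C. Compound added from DMSO stock by pin tool. Read-out: kinetic calcium fluorescence over 3 min.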

[7] = Human pregnane X receptor (PXR) small molecule agonists, qHTS cell viability counter screen (AID 1346977); also: nearly all actives have a fitted effect of over 50% in size; also: potency is read from the fitted curve at half-maximal effect
In short: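 Cytotoxicity counter screen run in the same wells as the PXR luciferase assay, using PXR-Luc HepG2 cells in charcoal-stripped serum medium. Viability: CellTiter-Fluor fluorescence after 24hr compound treatment.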

[8] = Caspase-3/7 induction in CHO-K1 cells by small molecules, qHTS assay (AID 1346980); also: nearly all actives have a fitted effect of over 15% in size
In short: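 Wild-type cells were seeded at 1,500 per well and settled 5 hr at 37 C, 5% CO2, then exposed to DMSO-dissolved compounds for 17 hr. Caspase-Glo 3/7 reagent was added, and luminescence was read after 30min at room temperature.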

[9] = Caspase-3/7 induction in HepG2 cells by small molecules, qHTS cell viability counter screen (AID 1346981); also: series mostly up to about 92 µM; nearly all actives have a fitted effect of over 30% in size
In short: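 After a 5-hr attachment period at 37 C and 5% CO2, wild-type HepG2 cells received compounds in DMSO. Sixteen hours later CellTiter-Fluor was dispensed and the fluorescent signal quantified after a further hour.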

[10] = molecular target: Nuclear receptor subfamily 1 group I member 2 (Homo sapiens) (UniProt O75469); experiment: Human pregnane X receptor (PXR) small molecule agonists, qHTS assay (AID 1346982); also: nearly all actives have a fitted effect of over 35% in size; also: potency is read from the fitted curve at half-maximal effect
Sequence of Nuclear receptor subfamily 1 group I member 2 (Homo sapiens) (O75469 whole entry, looked up): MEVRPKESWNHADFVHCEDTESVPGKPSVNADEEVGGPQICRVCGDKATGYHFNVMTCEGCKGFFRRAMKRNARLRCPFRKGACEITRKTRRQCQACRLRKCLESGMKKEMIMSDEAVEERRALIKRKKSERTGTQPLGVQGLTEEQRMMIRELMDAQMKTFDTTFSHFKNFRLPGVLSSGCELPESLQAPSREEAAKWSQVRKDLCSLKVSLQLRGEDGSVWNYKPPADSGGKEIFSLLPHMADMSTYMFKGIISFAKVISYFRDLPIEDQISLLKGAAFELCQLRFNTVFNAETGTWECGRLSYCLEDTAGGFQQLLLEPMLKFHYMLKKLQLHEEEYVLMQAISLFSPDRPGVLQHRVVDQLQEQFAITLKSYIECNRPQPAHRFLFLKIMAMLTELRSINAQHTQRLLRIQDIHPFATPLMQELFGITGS
In short: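 Tox21 qHTS; PXR-Luc HepG2; compounds pinned from DMSO; 24 hr, 37 C; ONE-Glo luciferase detection, 30 min room temperature.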

[11] = molecular target: Nuclear receptor subfamily 1 group I member 2 (Rattus norvegicus) (UniProt Q9R1A7); experiment: Rat pregnane X receptor (rPXR) activation by small molecules, qHTS assay (AID 1346983); conditions: rPXR luciferase reporter cells, One-Glo luminescence, 24 h; max activation: stronger effect = higher value; also: nearly all actives have a fitted effect of over 20% in size; also: potency is read from the fitted curve at half-maximal effect
Sequence of Nuclear receptor subfamily 1 group I member 2 (Rattus norvegicus) (Q9R1A7 whole entry, looked up): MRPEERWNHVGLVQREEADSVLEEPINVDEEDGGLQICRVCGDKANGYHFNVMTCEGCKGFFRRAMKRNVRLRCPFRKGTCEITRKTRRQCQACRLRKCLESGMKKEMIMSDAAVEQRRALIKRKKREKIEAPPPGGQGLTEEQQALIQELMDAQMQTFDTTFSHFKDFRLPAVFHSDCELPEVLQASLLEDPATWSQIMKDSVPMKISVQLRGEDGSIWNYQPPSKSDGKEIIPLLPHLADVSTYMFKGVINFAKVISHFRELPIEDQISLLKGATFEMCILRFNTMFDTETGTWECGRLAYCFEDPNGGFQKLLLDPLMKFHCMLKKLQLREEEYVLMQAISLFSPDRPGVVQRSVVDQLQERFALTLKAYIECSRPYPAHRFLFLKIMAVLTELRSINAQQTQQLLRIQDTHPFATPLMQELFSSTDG
In short: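 Cell-based rPXR luciferase reporter assay, 2,000 cells per well, rested 5hr at 37 C before compound addition in DMSO, then 24 hr at 37 C. One-Glo reagent was added and luminescence read after 30 min at room temperature.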

[12] = molecular target: Nuclear receptor subfamily 1 group I member 2 (Homo sapiens) (UniProt O75469); experiment: CYP3A4 induction through human pregnane X receptor (PXR) by small molecules, qHTS assay (AID 1346984); also: nearly all actives have a fitted effect of over 40% in size; also: potency is read from the fitted curve at half-maximal effect
In short: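 Cells (DPX-2; HepG2 with PXR element plus CYP3A4-promoter luciferase) settled 5hr, then were treated 24hr at 37C. A 3hr, 3uM-final Luciferin-IPA step preceded luminescence measurement with One-Glo.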

[13] = molecular target: Nuclear receptor subfamily 1 group I member 2 (Homo sapiens) (UniProt O75469); experiment: Human pregnane X receptor (PXR) activation by small molecules, qHTS assay (AID 1346985); also: nearly all actives have a fitted effect of over 40% in size; also: potency is read from the fitted curve at half-maximal effect
In short: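 DPX-2 cells (HepG2 co-transfected with a PXR response element and a CYP3A4-promoter luciferase construct) were seeded at 2,000 per well, rested 5 hr at 37C, then exposed to DMSO-dissolved compounds for 24 hr. Activation was read as luciferase luminescence.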

[14] = molecular target: Progesterone receptor (Homo sapiens) (UniProt P06401); experiment: qHTS assay to identify small molecule antagonists of the progesterone receptor (PR) signaling pathway (AID 1346795; active = well fitted inhibition curve with a large enough effect in the signal ratio in the repeat runs, not every such curve was filed as active; the % refers to the signal ratio; also: potency is read from the fitted curve at half-maximal effect)
Sequence of Progesterone receptor (Homo sapiens) (P06401 whole entry, looked up): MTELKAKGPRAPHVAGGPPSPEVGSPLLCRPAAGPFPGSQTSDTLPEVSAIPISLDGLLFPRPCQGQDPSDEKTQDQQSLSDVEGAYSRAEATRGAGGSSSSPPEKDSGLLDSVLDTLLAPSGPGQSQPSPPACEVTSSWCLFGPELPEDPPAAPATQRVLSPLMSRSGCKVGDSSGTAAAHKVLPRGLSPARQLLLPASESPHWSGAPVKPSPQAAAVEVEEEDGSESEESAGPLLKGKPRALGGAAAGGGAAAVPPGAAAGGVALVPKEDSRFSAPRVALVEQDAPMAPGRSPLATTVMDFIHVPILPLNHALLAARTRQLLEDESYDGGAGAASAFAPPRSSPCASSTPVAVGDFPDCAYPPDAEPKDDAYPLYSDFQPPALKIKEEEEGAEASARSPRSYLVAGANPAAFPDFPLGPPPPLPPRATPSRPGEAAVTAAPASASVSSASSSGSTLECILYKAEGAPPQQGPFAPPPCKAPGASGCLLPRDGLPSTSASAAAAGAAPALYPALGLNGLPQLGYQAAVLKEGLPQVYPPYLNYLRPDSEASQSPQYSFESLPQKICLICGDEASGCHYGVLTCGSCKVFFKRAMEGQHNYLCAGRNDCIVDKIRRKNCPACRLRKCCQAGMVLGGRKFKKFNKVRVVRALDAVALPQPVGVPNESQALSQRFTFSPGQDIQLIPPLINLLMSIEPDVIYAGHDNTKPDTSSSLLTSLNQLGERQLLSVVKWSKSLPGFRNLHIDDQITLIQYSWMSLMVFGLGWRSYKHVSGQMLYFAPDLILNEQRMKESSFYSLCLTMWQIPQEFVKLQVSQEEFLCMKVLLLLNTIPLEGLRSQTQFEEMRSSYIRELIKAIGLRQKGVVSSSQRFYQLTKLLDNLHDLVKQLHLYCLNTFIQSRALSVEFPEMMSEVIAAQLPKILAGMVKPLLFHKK
In short: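 Antagonist mode: compounds tested against 1 nM (final) promegestone stimulation in HEK293T cells expressing PR-UAS-bla reporter, 16 hr at 37C, 5% CO2; beta-lactamase activity detected via B/G FRET substrate after 2 hr at room temperature.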

[15] = qHTS assay to identify small molecule antagonists of the progesterone receptor (PR) signaling pathway - cell viability counter screen (AID 1346798); also: nearly all actives have a fitted effect of over 50% in size; also: potency is read from the fitted curve at half-maximal effect
In short: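 Counter screen for cytotoxicity: viability of PR-UAS-bla HEK293T cells was measured with CellTiter-Glo luminescence following 16 hr compound exposure in the presence of R5020.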

[16] = qHTS assay to identify small molecule agonists of the progesterone receptor (PR) signaling pathway - cell viability counter screen (AID 1346799; calls by dose curve; also: nearly all actives have a fitted effect of over 45% in size; also: potency is read from the fitted curve at half-maximal effect)
In short: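 Cells (PR-UAS-bla HEK293T) are plated at 3,000/well in 2% charcoal-stripped FBS medium, rested 6 hr, dosed and incubated 16 hr at 37C. CellTiter-Glo is then added and luminescence measured after 30 min at room temperature.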

[17] = Caspase-3/7 induction in HepG2 cells by small molecules, qHTS assay (AID 1346978); also: nearly all actives have a fitted effect of over 15% in size
In short: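 Wild-type HepG2 cells (2,000/well) were settled 5 h at 37 C, 5% CO2, then exposed to compounds in DMSO for 17 h. Caspase-3/7 activity was read by luminescence 30 min after adding Caspase-Glo 3/7 reagent at room temperature.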

[18] = Caspase-3/7 induction in CHO-K1 cells by small molecules, qHTS cell viability counter screen (AID 1346979); also: nearly all actives have a fitted effect of over 35% in size
In short: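 Cytotoxicity counter screen run in parallel with the caspase-3/7 assay: CHO-K1 cells, 16hr compound treatment at 37C, then CellTiter-Fluor for 1hr before fluorescence reading.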

[19] = molecular target: Progesterone receptor (Homo sapiens) (UniProt P06401); experiment: qHTS assay to identify small molecule agonists of the progesterone receptor (PR) signaling pathway (AID 1346784; calls by dose curve; also: nearly all actives have a fitted effect of over 30% in size)
In short: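 Cells (PR-UAS-bla HEK 293T, GripTite) were plated in assay medium containing 2% charcoal-stripped FBS and incubated 6 hr. Test compounds in DMSO were added for 16 hr at 37C. FRET substrate was then loaded for 2 hr at room temperature before fluorescence reading.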
% is scaled to controls: 0 for no effect and ±100 for the full control effect.

CCCC(=O)O[C@]1(C(=O)CCl)[C@@H](C)C[C@H]2[C@@H]3CCC4=CC(=O)C=C[C@]4(C)[C@@]3(F)C(=O)C[C@@]21C
active: Potency [10] 2.11 µM | Potency [11] 1 µM | Potency [12] 0.631 µM | Potency [13] 11.2 µM
inactive: outcome [1] | outcome [2] | outcome [3] | outcome [4] | outcome [5] | outcome [6] | Potency [7] | outcome [8] | outcome [9]

C=C(C)C(=O)NCCCN(C)C
inactive: outcome [1] | Potency [14] | Potency [15] | Potency [16] | outcome [2] | outcome [3] | outcome [4] | outcome [5] | outcome [6] | Potency [7] | outcome [17] | Potency [18] | outcome [8] | outcome [9] | Potency [10]

CC1=CC(C)C(C=O)C(C)C1 (stereo not given)
inactive: outcome [1] | Potency [16] | outcome [2] | Potency [7] | outcome [17] | Potency [18] | outcome [8] | Potency [10]

Nc1[nH]c(=O)ncc1F
inactive: outcome [1] | Potency [15] | Potency [16] | outcome [2] | outcome [3] | outcome [4] | Potency [7] | outcome [17] | Potency [18] | outcome [8] | outcome [9] | Potency [10] | max activation [11] -0.668% | Potency [12] | Potency [13]

CN1[C@@H]2CC[C@H]1CC(NC(=O)n1c(=O)[nH]c3ccccc31)C2 (stereo not given in full)
inactive: outcome [1] | Potency [19] | Potency [15] | Potency [16] | outcome [2] | outcome [3] | outcome [4] | outcome [5] | outcome [6] | Potency [7] | Potency [18] | outcome [8] | Potency [10]

C1C2OC2C2C1C1CC2C2OC12 (stereo not given)
inactive: outcome [1] | Potency [19] | Potency [15] | Potency [16] | outcome [2] | outcome [3] | outcome [4] | outcome [5] | outcome [6] | Potency [7] | outcome [17] | Potency [18] | outcome [8] | outcome [9] | Potency [10]

CC(CCO)CCCC(C)(C)O (stereo not given)
inactive: outcome [1] | Potency [14] | Potency [15] | Potency [16] | outcome [2] | outcome [3] | outcome [4] | outcome [5] | outcome [6] | Potency [7] | outcome [17] | outcome [8] | Potency [10]

O=c1[nH]c(=O)n([C@H]2O[C@H](CO)[C@@H](O)[C@@H]2O)cc1/C=C\Br
inactive: outcome [1] | Potency [14] | Potency [15] | Potency [16] | outcome [2] | outcome [3] | outcome [4] | outcome [5] | outcome [6] | Potency [7] | outcome [17] | Potency [18] | outcome [8] | outcome [9] | Potency [10]

O=[N+]([O-])c1ccc(Oc2ccc([N+](=O)[O-])cc2)cc1
inactive: outcome [1] | Potency [19] | outcome [2] | outcome [3] | outcome [4] | Potency [7] | outcome [17] | Potency [18] | outcome [8] | outcome [9] | Potency [10]
active: Potency [14] 3.94 µM

Cc1nccn1CC1CCc2c(c3ccccc3n2C)C1=O (stereo not given)
inactive: outcome [1] | Potency [14] | Potency [15] | Potency [16] | outcome [2] | outcome [3] | outcome [4] | outcome [5] | outcome [6] | Potency [7] | outcome [17] | Potency [18] | outcome [8] | outcome [9] | Potency [10]

CNC(=O)c1c(I)c(NC(=O)CCCCC(=O)Nc2c(I)c(C(=O)O)c(I)c(C(=O)NC)c2I)c(I)c(C(=O)O)c1I
inactive: outcome [1] | Potency [14] | Potency [15] | Potency [16] | outcome [2] | outcome [3] | outcome [4] | outcome [5] | outcome [6] | Potency [7] | outcome [17] | Potency [18] | outcome [8] | outcome [9] | Potency [10]

CCCOc1ccccc1-c1nc2n[nH]nc2c(=O)[nH]1
inactive: outcome [1] | Potency [19] | Potency [15] | Potency [16] | outcome [2] | outcome [3] | outcome [5] | outcome [6] | Potency [7] | outcome [17] | Potency [18] | outcome [8] | outcome [9]

OCCCCCCO
inactive: outcome [1] | outcome [2] | outcome [4] | outcome [5] | outcome [6] | Potency [7] | outcome [17] | Potency [18] | outcome [8]
active: Potency [15] 61.9 µM | Potency [16] 19.6 µM

CN(C)C(=O)C(CCN1CCC(O)(c2ccc(Cl)cc2)CC1)(c1ccccc1)c1ccccc1
inactive: outcome [1] | Potency [19] | Potency [15] | Potency [16] | outcome [2] | outcome [5] | outcome [6] | outcome [8] | Potency [10]
active: Potency [7] 23.7 µM

c1ccc(SCCSc2ccccc2)cc1
inactive: outcome [1] | Potency [19] | Potency [15] | Potency [16] | outcome [2] | outcome [3] | outcome [4] | outcome [5] | outcome [6] | Potency [7] | outcome [17] | Potency [18] | outcome [8] | outcome [9]
active: Potency [10] 7.63 µM

C1COCCO1
inactive: outcome [1] | Potency [14] | Potency [15] | Potency [16] | outcome [2] | outcome [3] | outcome [4] | outcome [5] | outcome [6] | Potency [7] | outcome [17] | Potency [18] | outcome [8] | outcome [9] | Potency [10]

Cc1nc(-c2ccc(OCC(C)C)c(C#N)c2)sc1C(=O)O
inactive: outcome [1] | Potency [19] | Potency [15] | Potency [16] | outcome [2] | outcome [3] | Potency [7] | outcome [17] | Potency [18] | outcome [8] | outcome [9]
active: Potency [10] 0.106 µM
